Screening data deposited in PubChem by several laboratories.
eLon inh: inhibitors of E. coli Lon protease; P0A9M0; purified E. coli Lon protease, fluorescence polarization; inhibition, % at 7.94 µM; 360,000 compounds, 0.42% hits; AID 602123; in the data active = inhibition above about 13%, passing the limit was not always enough;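 note: 0% = enzyme with probe and DMSO and 100% = no enzyme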
Target sequence (P0A9M0 whole entry, looked up): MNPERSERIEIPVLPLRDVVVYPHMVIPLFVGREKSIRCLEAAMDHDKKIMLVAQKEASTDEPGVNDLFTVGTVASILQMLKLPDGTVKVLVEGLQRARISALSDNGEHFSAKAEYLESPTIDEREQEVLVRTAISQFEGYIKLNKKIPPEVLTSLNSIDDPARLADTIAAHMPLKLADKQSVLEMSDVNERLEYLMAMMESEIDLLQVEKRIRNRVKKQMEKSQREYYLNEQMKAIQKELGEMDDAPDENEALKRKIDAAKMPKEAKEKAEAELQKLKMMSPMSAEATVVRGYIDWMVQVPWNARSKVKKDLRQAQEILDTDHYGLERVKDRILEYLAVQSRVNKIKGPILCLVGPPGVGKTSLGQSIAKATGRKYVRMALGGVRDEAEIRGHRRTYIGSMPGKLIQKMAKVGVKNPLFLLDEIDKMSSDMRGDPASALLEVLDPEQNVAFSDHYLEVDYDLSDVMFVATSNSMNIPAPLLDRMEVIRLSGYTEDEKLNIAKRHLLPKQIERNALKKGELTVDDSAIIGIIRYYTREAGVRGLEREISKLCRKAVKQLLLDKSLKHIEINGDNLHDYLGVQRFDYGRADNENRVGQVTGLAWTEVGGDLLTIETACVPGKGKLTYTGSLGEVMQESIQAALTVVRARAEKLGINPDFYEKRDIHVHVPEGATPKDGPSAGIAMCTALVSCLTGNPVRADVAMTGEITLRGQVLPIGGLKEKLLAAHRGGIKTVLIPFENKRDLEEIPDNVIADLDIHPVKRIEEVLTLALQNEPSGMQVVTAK
Bcl-xL primary: inhibitors of human Bcl-xL | GST-Bcl-xL / FITC-Bim BH3 peptide fluorescence polarization | inhibition, % at 10.9 µM | 320,000 compounds, 0.7% hits;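 active = inhibition above the mean of all tested compounds plus 3 SD, cutoff set per campaign, cut at about 30% in these data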;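 note: 0% = DMSO wells and 100% = unlabeled Bim-BH3 peptide competitor; inhibitors lower millipolarization by displacing the labeled peptide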
MCL1 BIM primary: inhibitors of human MCL1 binding to BIM-BH3 peptide. Q07820. GST-MCL1 / FITC-Bim-BH3 fluorescence polarization. inhibition, % at 10.9 µM. 320,000 compounds, 0.68% hits. AID 2057;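 active = inhibition above the mean inhibition of all tested compounds plus 3 SD, set per campaign, cut at about 40% in these data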;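 note: 0% = DMSO wells and 100% = unlabeled Bim-BH3 peptide control; higher means more loss of mP so more displacement of Bim peptide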
MEX-5 binding: C. elegans MEX-5 TCR-2 RNA binding activity; Q9XUB2; MEX-5/FITC-TCR2 RNA binding, fluorescence polarization; hits give low values; activity score (negative = inhibition of binding), % at 10 µM; 300,000 compounds, 0.38% hits;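 active = inhibition past about -25% in most replicates, and total fluorescence under double the plate's negative control median, limit read from the data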;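 note: 0% = DMSO and -100% = 5 µM competing unlabeled TCR2 RNA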
GLD-1 RNA inh: GLD-1-TGE RNA interaction inhibition (C. elegans) | Q17339 | purified GLD-1 + fluorescein TGE RNA, fluorescence polarization | inhibition, % at 5.96 µM | 320,000 compounds, 0.44% hits | AID 2280;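 active = percent inhibition above a per-plate cutoff, the plate mean of test compounds plus 3 SD, cut at about 30% in these data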;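 note: 0% = DMSO wells with GLD-1 and probe and 100% = wells lacking GLD-1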
BCLXL inh confirm: counter-screen for MCL1 inhibitors: confirmation of human Bcl-xL inhibitors | shares compounds with MCL1 BIM primary | GST-Bcl-xL / FITC-Bim BH3 peptide FP binding | inhibition, % at 10.9 µM | 1,700 compounds, 54% hits | AID 2166;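 active = inhibition above a cutoff equal to the mean inhibition of all tested compounds plus 3 SD, cut at about 30% in these data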;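 note: 0% = DMSO wells and 100% = unlabeled Bim BH3 control peptide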
MCL1 inh confirm: MCL1-BIM-BH3 interaction inhibition, confirmation; shares compounds with MCL1 BIM primary; GST-MCL1 / FITC-Bim-BH3 fluorescence polarization; inhibition, % at 10.9 µM; 1,700 compounds, 61% hits; AID 2168;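 active = inhibition above the average of all tested compounds plus 3 SD, cut at about 40% in these data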;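 note: 0% = DMSO wells and 100% = unlabeled Bim-BH3 control peptide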
GLD-1 TGE cf: confirmation of C. elegans GLD-1 TGE RNA binding inhibitors; shares compounds with GLD-1 RNA inh; inhibition, % at 5.96 µM; AID 2459; 550 compounds, 10% hits; GLD-1/FL-TGE RNA fluorescence polarization, biochemical;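 active = average inhibition across triplicates above the hit cutoff set in the primary screen, cut at about 32% in these data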;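 note: 0% = GLD-1 with RNA probe and DMSO and 100% = wells lacking GLD-1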
Numbers without * were called inactive; ? = inconclusive; · = not tested or not shown; + = active, no number. Shown are actives, neighbours in structure and some others; about 1.4% of the full set was active somewhere.

SMILES	eLon inh	Bcl-xL primary	MCL1 BIM primary	MEX-5 binding	GLD-1 RNA inh	BCLXL inh confirm	MCL1 inh confirm	GLD-1 TGE cf
O=C1/C(=C\c2ccco2)NC(=S)N1c1ccccc1	2	34*	50*	-2	55*	14	17	-3
O=c1oc2ccccc2cc1-c1nc2ccccc2o1	-1	-1	-3	·	7	·	·	·
O=C(O)c1cc(-c2ccc(/C=C3\NC(=O)N(c4ccc(Cl)cc4)C3=O)o2)ccc1Cl	-13	29	72*	?	4	32*	55*	·
Cc1ccccc1Nc1cc2ccccc2c(=O)[nH]1	-44	82*	81*	-22	50*	85*	93*	·
O=C(Cc1csc(-c2cccc(F)c2)n1)Nc1cccc(S(=O)(=O)NC2=NCCC2)c1	-9	·	·	·	·	·	·	·
Cc1ccccc1C(=O)Nc1nnc(CC(=O)N/N=C/c2ccco2)s1	-1	2	9	-2	1	·	·	·
CCOC(=O)c1cc2n(c1/N=C/N(C)C)-c1ccccc1C2=O	7	192*	+	?	169*	186*	+	·
O=C(CNC(=O)c1ccc2c(c1)OCCO2)N/N=C/c1cccc(Br)c1	0	5	3	1	4	·	·	·
O=Cc1ccc(N2CCCC2)c([N+](=O)[O-])c1	2	2	-3	-8	4	·	·	·
O=[N+]([O-])c1ccc2[nH]c(O)c(N=NC(=S)Nc3cccnc3)c2c1	-7	18	42*	3	-2	32*	33	·
CCCn1c(/C=C/c2ccccc2)nc2ccccc21	2	2	0	-3	-4	·	·	·
CC1CC(C)CN(C(=O)Cn2nnc(-c3ccccc3)n2)C1 (configuration not stated)	4	9	7	0	2	·	·	·
O=C1S/C(=C/c2ccccc2)C(=O)N1CC(O)Cn1c2ccccc2c2ccccc21 (configuration not stated)	-6	-2	-2	2	-1	·	·	·
COc1ccc(NC(=O)c2c3c(nc4ccccc24)CCC3)cc1S(=O)(=O)N1CCOCC1	-1	10	50*	-7	4	15	45*	·
COc1ccc(NC(=O)Nc2cc(C)cc(C)c2)cn1	29	58*	58*	-36*	48*	62*	79*	43*
O=C(Nc1ccccc1Cl)c1ccc(=O)[nH]n1	-1	2	9	0	3	·	·	·
Cc1cc2ccccc2n1CCNC(=O)C(C)C	4	76*	84*	0	96*	25	35	·
CCN1CCc2c(sc(N)c2C#N)C1	-30	58*	59*	-8	-52	47*	40*	·
Cc1c(CNCCc2ccccc2Cl)c(C(=O)O)c(C)n1-c1ccccc1	-5	4	5	1	-1	·	·	·
CCOC(=O)c1ccc(NC(=O)CN(c2ccc(C)cc2)S(=O)(=O)c2c(C)n[nH]c2C)cc1	1	92*	106*	2	74*	6	8	0
C=C1c2cccc(O)c2C(O)=C2C(=O)[C@]3(O)C(O)=C(C(N)=O)C(=O)[C@@H](N(C)C)[C@@H]3[C@@H](O)[C@H]12	10	64*	108*	-32*	36*	36*	87*	-2
COc1ccc2c(c1)c(=O)c(C(=O)c1ccc(F)cc1)cn2CC(=O)Nc1ccc(F)cc1	-15	75*	71*	1	69*	4	-6	-2
CC(C)Cc1cc(C(=O)O)n[nH]1	-7	-6	-10	-5	-2	·	·	·
CCOc1ccc(N=C/C=C/c2ccccc2)c(O)c1	14	84*	87*	-4	72*	14	20	3
COc1ccc(NC(=O)c2ccc(-c3ccc(C(C)=O)cc3)o2)cn1	1	69*	60*	·	57*	55*	65*	45*
